Shown are actives, neighbours in structure and some others; about 1.3% of the full set was active somewhere.
LYPLA1 counter = LYPLA1 (human) inhibition in PME1 counter-screen | O75608 | recombinant LYPLA1, FP-Rh probe fluorescence polarization | inhibition, % at 5.9 µM | 320,000 tested, 0.16% active | AID 2174;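 active = inhibition above the mean of all tested compounds plus 3 SD, set per campaign, cut at about 14% in these data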;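 also: inhibitors block serine hydrolase probe labeling of LYPLA1 so polarization falls; 0% = enzyme with DMSO and 100% = wells lacking LYPLA1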
LYPLA2 inh = blocks human lysophospholipase 2, a PME1 counter-screen; O95372; 320,000 tested, 0.38% active; inhibition, % at 5.9 µM; AID 2177; recombinant LYPLA2, FP-Rh probe fluorescence polarization;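 active = inhibition above the screen-wide mean plus 3 SD, limit set per campaign, cut at about 26% in these data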;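 also: 0% = LYPLA2 with DMSO and 100% = wells lacking LYPLA2 enzyme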
EBNA-1 inhibitor = blocks EBNA-1 binding to DNA; EBNA-1 DNA binding, fluorescence polarization; inhibition, % at 14.8 µM; 300,000 tested, 0.34% active; in the data active = inhibition above about 28%
PREPL inh = human PREPL enzyme inhibition | Q4J6C6 | recombinant PREPL, fluorescence polarization activity-based probe | inhibition, % at 5.96 µM | 320,000 tested, 0.68% active | AID 2751; in the data active = inhibition above about 43%;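 also: 0% = enzyme with DMSO and 100% = wells lacking enzyme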
Target sequence (Q4J6C6 whole entry, looked up): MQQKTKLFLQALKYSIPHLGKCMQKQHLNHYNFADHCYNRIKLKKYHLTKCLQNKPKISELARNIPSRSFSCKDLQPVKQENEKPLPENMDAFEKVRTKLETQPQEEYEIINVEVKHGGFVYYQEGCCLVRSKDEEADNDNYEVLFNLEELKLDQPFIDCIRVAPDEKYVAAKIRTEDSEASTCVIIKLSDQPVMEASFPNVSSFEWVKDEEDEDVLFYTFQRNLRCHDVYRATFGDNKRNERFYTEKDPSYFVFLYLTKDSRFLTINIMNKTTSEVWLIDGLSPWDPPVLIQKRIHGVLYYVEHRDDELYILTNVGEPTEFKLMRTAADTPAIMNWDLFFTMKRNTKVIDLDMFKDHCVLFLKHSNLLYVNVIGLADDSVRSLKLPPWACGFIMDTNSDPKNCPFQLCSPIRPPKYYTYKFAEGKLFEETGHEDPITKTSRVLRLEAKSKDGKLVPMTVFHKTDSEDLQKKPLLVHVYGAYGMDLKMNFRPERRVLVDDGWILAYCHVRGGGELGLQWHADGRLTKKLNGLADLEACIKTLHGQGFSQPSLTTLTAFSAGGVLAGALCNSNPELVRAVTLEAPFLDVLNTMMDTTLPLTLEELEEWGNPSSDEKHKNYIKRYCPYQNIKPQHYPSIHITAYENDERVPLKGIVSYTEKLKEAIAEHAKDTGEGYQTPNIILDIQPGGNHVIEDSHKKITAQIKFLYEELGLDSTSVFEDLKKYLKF
ZTA counter = counter-screen for EBNA-1 inhibitors: inhibitors of Epstein-Barr virus ZTA; ZTA-DNA binding, fluorescence polarization; 320,000 tested, 0.15% active; AID 2234; P03206; inhibition, % at 11 µM; in the data active = inhibition above about 33%
LYPLA1 confirm = LYPLA1 (human) inhibition, confirmation counter-screen; shares compounds with LYPLA1 counter; 480 tested, 69% active; AID 2233; recombinant LYPLA1, FP-Rh probe fluorescence polarization; inhibition, % at 5.9 µM;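 active = mean inhibition across replicates above the hit cutoff set in the primary screen, cut at about 15% in these data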;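 also: loss of FP-Rh probe labeling of LYPLA1 seen as lower polarization; 0% = LYPLA1 with DMSO and 100% = wells lacking LYPLA1 enzyme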
LYPLA2 confirm = counter-screen for PME1 inhibitors: confirmation of human LYPLA2 inhibitors | recombinant LYPLA2, FP-Rh probe fluorescence polarization | shares compounds with LYPLA2 inh | inhibition, % at 5.9 µM | 1,100 tested, 72% active;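 active = mean inhibition across replicates above the hit cutoff set in the primary screen, cut at about 26% in these data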;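 also: blocked labeling of the enzyme by serine hydrolase FP-Rh probe lowers polarization; 0% = enzyme with DMSO and 100% = wells lacking LYPLA2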
* marks the source's active call; other numbers are inactive results; nt = no result shown; + = active, no number.

SMILES	LYPLA1 counter	LYPLA2 inh	EBNA-1 inhibitor	PREPL inh	ZTA counter	LYPLA1 confirm	LYPLA2 confirm
CC(=O)N1CCN(c2ccc(NC(=S)NC(=O)c3ccc(C)c([N+](=O)[O-])c3)cc2)CC1	20*	43*	-15	16	-6	32*	56*
Cc1ccsc1C=Nc1ccc(O)cc1	38*	40*	-2	24	38*	6	-1
COc1cc(/C=N/NC(=O)c2ccc(Cn3cc([N+](=O)[O-])cn3)o2)cc(Br)c1O	-2	-3	8	5	15	nt	nt
COc1ccc2ccccc2c1C(O)c1nccn1C (stereo not drawn)	24*	30*	2	32	-4	15*	9
C#CCOCCOCCOCCNc1nc(N2CCN(C(=O)[C@H]([C@@H](C)CC)n3cc([C@@H](N)CC(C)C)nn3)CC2)nc(N2CCN(C(=O)[C@H](Cc3cc4ccccc4[nH]3)n3cc([C@@H](N)Cc4ccc(O)cc4)nn3)CC2)n1	0	-1	5	43	4	nt	nt
COc1ccc(C(=O)NC(=S)Nc2cccc(NC(=O)c3ccco3)c2)cc1[N+](=O)[O-]	37*	48*	-2	-10	5	13	24
O=C(CCN1CCN(S(=O)(=O)c2ccc(Cl)cc2)CC1)Nc1ccc(F)cc1	-3	7	-8	-5	-1	nt	nt
c1ccc(CN2CCN(CCCNc3ccc4nnc(-c5ccccc5)n4n3)CC2)cc1	36*	38*	1	-30	-14	38*	29*
CN1c2ccsc2/C(=N/NC(=O)c2c(F)cccc2F)CS1(=O)=O	1	5	7	0	12	nt	nt
COc1ccc2c(c1)C(=O)[C@H](O)[C@@H](c1ccc(OC)c(Br)c1)O2	44*	93*	9	11	-5	41*	93*
COc1cc(COc2ccc3c(C)c(Cc4ccccc4)c(=O)oc3c2)cc(OC)c1OC	17*	50*	9	-9	10	36*	57*
Cc1cc(OCc2cc(C(=O)N3CCC(Oc4cccnc4)CC3)no2)cc(C)c1Cl	30*	59*	-6	6	-7	33*	62*
CCOCCCNCC(=O)Nc1ccc(S(=O)(=O)NC(C)CC)cc1 (stereo not drawn)	2	-5	-11	0	-20	nt	nt
COc1ccc(N2CCN(C(=O)CCCCCn3c(=O)[nH]c4ccsc4c3=O)CC2)cc1	19*	27*	-13	7	7	46*	29*
CCCCNc1c2c3c(cccc3n(C)c1=O)C(=O)c1ccccc1-2	42*	54*	1	38	17	39*	37*
CCOC(=O)C1CCN(C(=O)c2cccnc2Oc2ccccc2)CC1	2	12	-6	15	3	nt	nt
O=[N+]([O-])c1ccc(N2CCC(=NOCc3ccc(Cl)cc3)CC2)cc1	58*	78*	10	-34	7	70*	75*
Cc1ccc(C(=O)NC(=S)N2CCN(c3ccc([N+](=O)[O-])cc3)CC2)cc1	-4	4	-5	-6	-3	nt	nt
Cc1cc(OCC(=O)N(Cc2ccco2)c2c(N)n(Cc3ccccc3)c(=O)[nH]c2=O)ccc1Cl	-3	-4	nt	4	-1	nt	nt
Clc1ccc(-n2nnnc2CN2CCOCC2)cc1	0	1	15	2	4	nt	nt
CCNc1ccccc1CP(=O)(c1ccccc1)c1ccccc1O (stereo not drawn)	51*	64*	10	51*	0	2	5
CCN(CC)CCNC(=O)Cc1nn(CC)c(=O)c2ccccc12	0	-2	10	-4	-4	nt	nt
Cc1ccc(NC(=O)C2CCCN(S(=O)(=O)c3ccc4[nH]c(=O)ccc4c3)C2)c(C)c1 (stereo not drawn)	0	1	-16	5	6	nt	nt
CCn1c(CSc2nnc(-c3cccnc3)n2-c2ccccc2C)nc2cc(C(=O)O)ccc21	77*	80*	124*	49*	+	72*	72*
CC(OC(=O)CN1C(=O)NC2(CCCC2)C1=O)c1ccc(F)cc1 (stereo not drawn)	0	6	nt	0	-15	nt	nt
O=C1C=C(N2CCCCC2)c2ccccc2C1=O	40*	27*	-3	13	33	37*	32*
Cc1ccc(C(=O)N(CCc2ccccc2)Cc2ccccc2)cc1S(=O)(=O)N1CCCCC1	3	3	4	20	-7	nt	nt
